The values that follow come from PubChem BioAssay (Tox21).

The structures appear in SMILES notation. Unmarked numbers belong to inactive results. Inconclusive results are not listed. Activity calls are given as the source filed them. Unless noted, calls come from the whole dose curve; as a rule, active = well fitted curve in the direction sought with a large enough effect in the repeat runs; inconclusive = weak or mixed curves; inactive = no such curve, though single readings can be large; an effect the other way counts as inactive or inconclusive.

Assay [1] can be described thus: qHTS assay to identify small molecule antagonists of the estrogen receptor alpha (ER-alpha) signaling pathway using the BG1 cell line in the presence of 0.1 nM 17-beta-estradiol - cell viability counter screen (AID 1259241). Note: nearly all actives have a fitted effect of over 40% in size. The method, boiled down:
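Viability in VM7Luc4E2 cells after 22 hr compound exposure under 0.1 nM 17beta-estradiol stimulation, by CellTiter-Fluor.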
A general note: Quantitative high-throughput screening tests each substance at several concentrations.

The nature of assay [2]: qHTS assay to identify small molecule antagonists of the androgen receptor (AR) signaling pathway using the MDA cell line in the presence of 0.5 nM R1881 - cell viability counter screen (AID 1259242). Note: nearly all actives have a fitted effect of over 45% in size. The method, boiled down:
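MDA-kb2 cells (human breast carcinoma, stably carrying MMTV-luciferase reporter) were exposed to compounds with 0.5 nM R1881 (final) for 16 hr at 37C, 0% CO2; viability then read as live-cell protease fluorescence (CellTiter-Fluor, 30 min) in the same wells.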

Assay [3] has as its target Estrogen receptor (Homo sapiens) (UniProt P03372). As to the kind of experiment: qHTS assay to identify small molecule antagonists of the estrogen receptor alpha (ER-alpha) signaling pathway using the BG1 cell line in the presence of 0.1 nM 17-beta-estradiol (AID 1259244). Note: nearly all actives have a fitted effect of over 50% in size. Summed up: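 VM7Luc4E2 cells (endogenous full-length ER-alpha, stable 4xERE-luciferase) were grown 5 days in phenol red-free medium with charcoal-stripped FBS, then exposed 22 h at 37C to compounds plus 0.1 nM (final) 17beta-estradiol; ONE-Glo luminescence read-out.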

A short description of assay [4]: qHTS assay to identify small molecule HDAC inhibitors (AID 1259364). Note: top concentration of the series differs between compounds; nearly all actives have a fitted effect of over 45% in size. Summed up: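 Wild-type HCT-116 cells were plated overnight, exposed to compounds for 2 h at 37 °C, then given HDAC-Glo class I/II luminogenic reagent for 30 min at room temperature before luminescence was read.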
Assay [5] is described as follows: qHTS assay to identify small molecule HDAC inhibitors - cell viability counter screen (AID 1259365). Note: series mostly up to about 92 µM; nearly all actives have a fitted effect of over 50% in size. The method, boiled down: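 Cytotoxicity was gauged in wild-type HCT-116 cells after a brief 2hr treatment with DMSO-dissolved compounds at 37C and 5% CO2, using CellTiter-Glo luminescence developed for 30min at room temperature.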
Assay [6] is described as follows: qHTS assay to identify small molecule agonists of the sonic hedgehog signaling (Shh) pathway - cell viability counter screen (AID 1259366). Note: nearly all actives have a fitted effect of over 50% in size. The method, boiled down:
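Stable Gli1-Luc NIH/3T3 clone, 2,000 cells/well. Compound exposure 24hr at 37C. Read-out: CellTiter-Fluor fluorescence.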

Assay [7] is described as follows: qHTS assay to identify small molecule antagonists of the sonic hedgehog signaling (Shh) pathway - cell viability counter screen (AID 1259367). Note: nearly all actives have a fitted effect of over 55% in size. The method, boiled down:
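Seed 3T3 Gli1-Luc cells at 2,000 per well; incubate 4 hr; add compound in DMSO, then conditioned medium; incubate at 37C with 5% CO2; add CellTiter-Fluor after 23 hr; read fluorescence 1 hr later.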

The nature of assay [8]: qHTS assay to identify small molecule agonists of the sonic hedgehog signaling (Shh) pathway (AID 1259368; calls by dose curve; note: series mostly up to about 92 µM; nearly all actives have a fitted effect of over 15% in size). The method, boiled down: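 NIH/3T3-derived 3T3Gli1-Luc cells carrying a stably integrated Gli1 response element–firefly luciferase reporter were plated, left 4 hr at 37 C, then given compounds in DMSO for 24 hr. Luminescence was read 30 min after adding luciferase reagent.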

Assay [9] can be described thus: qHTS assay to identify small molecule antagonists of the sonic hedgehog signaling (Shh) pathway (AID 1259369; calls by dose curve; note: nearly all actives have a fitted effect of over 45% in size; note: potency is the fitted concentration of half-maximal effect). The method, boiled down: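 NIH/3T3-derived 3T3Gli1-Luc cells with stably integrated Gli1-Luc reporter were preincubated 4hr at 37 C, then given compounds in DMSO plus Shh conditioned medium and incubated 24hr. Firefly luciferase luminescence read after 30min reagent at room temperature.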

Assay [10] in a line: qHTS assay to identify small molecule agonists of the estrogen receptor beta (ER-beta) signaling pathway - cell viability counter screen (AID 1259380). Note: nearly all actives have a fitted effect of over 30% in size. Note: potency is the fitted concentration of half-maximal effect. Summed up: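 ER-beta-UAS-bla HEK293T cells in medium with 2% charcoal-stripped FBS were preincubated 6 hr at 37C, dosed with compound in DMSO for 16 hr, then after the bla read, CellTiter-Glo was added for 30 min at room temperature; luminescence recorded.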

Assay [11] is described as follows: qHTS assay to identify small molecule antagonists of the estrogen receptor beta (ER-beta) signaling pathway - cell viability counter screen (AID 1259382). Note: series mostly up to about 92 µM; nearly all actives have a fitted effect of over 55% in size. The method, boiled down:
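ER-beta-UAS-bla HEK293T cells (2,000/well, 2% charcoal-stripped FBS) were pre-incubated 6 hr at 37C, then given compound plus 1nM final 17-beta-estradiol for 16 hr. Viability was read in the same wells by CellTiter-Glo luminescence after 30 min at room temperature.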

The target in assay [12] is Estrogen receptor (Homo sapiens) (UniProt P03372). As to the kind of experiment: qHTS assay to identify small molecule agonists of the estrogen receptor alpha (ER-alpha) signaling pathway in the presence of an antagonist (AID 1259383; calls by dose curve; note: nearly all actives have a fitted effect of over 15% in size; note: potency is the fitted concentration of half-maximal effect; for activation: top concentration of the series differs between compounds). The method, boiled down:
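VM7Luc4E2 cells (endogenous full-length ER-alpha, 4×ERE-luciferase) were precultured 5 days in phenol red-free medium with 10% charcoal-stripped FBS, given 10.0nM ICI-182,780 (final), then treated with compounds at 15 concentrations for 22hr at 37C; luminescence read with ONE-Glo.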

Assay [13] in a line: qHTS assay to identify small molecule agonists or antagonists of the thyroid stimulating hormone receptor (TSHR) signaling pathway - wild type cell line counter screen (AID 1259384; calls by dose curve). The method, boiled down: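 Wild-type Hek293 cells, 800/well, 18 h at 37C, then compound with Ro20-1724 for 30 min RT. cAMP by HTRF (cAMP-d2/anti-cAMP cryptate), 1 h RT, fluorescence read. 15 concentrations, triplicates.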

The target in assay [14] is Thyrotropin receptor (Homo sapiens) (UniProt P16473). As to the kind of experiment: qHTS assay to identify small molecule antagonists of the thyroid stimulating hormone receptor (TSHR) signaling pathway (AID 1259385; calls by dose curve; note: nearly all actives have a fitted effect of over 20% in size). The method, boiled down: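 TSHR-HEK293 cells (800/well) plated 18 h, then compounds with Ro20-1724 and TSH at 1.5 ng/mL final, 30 min at room temperature. cAMP quantified by HTRF (cAMP-d2/anti-cAMP-cryptate, 1 h); 15 concentrations in triplicate.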
Chain of Thyrotropin receptor (Homo sapiens) (P16473 whole entry, looked up): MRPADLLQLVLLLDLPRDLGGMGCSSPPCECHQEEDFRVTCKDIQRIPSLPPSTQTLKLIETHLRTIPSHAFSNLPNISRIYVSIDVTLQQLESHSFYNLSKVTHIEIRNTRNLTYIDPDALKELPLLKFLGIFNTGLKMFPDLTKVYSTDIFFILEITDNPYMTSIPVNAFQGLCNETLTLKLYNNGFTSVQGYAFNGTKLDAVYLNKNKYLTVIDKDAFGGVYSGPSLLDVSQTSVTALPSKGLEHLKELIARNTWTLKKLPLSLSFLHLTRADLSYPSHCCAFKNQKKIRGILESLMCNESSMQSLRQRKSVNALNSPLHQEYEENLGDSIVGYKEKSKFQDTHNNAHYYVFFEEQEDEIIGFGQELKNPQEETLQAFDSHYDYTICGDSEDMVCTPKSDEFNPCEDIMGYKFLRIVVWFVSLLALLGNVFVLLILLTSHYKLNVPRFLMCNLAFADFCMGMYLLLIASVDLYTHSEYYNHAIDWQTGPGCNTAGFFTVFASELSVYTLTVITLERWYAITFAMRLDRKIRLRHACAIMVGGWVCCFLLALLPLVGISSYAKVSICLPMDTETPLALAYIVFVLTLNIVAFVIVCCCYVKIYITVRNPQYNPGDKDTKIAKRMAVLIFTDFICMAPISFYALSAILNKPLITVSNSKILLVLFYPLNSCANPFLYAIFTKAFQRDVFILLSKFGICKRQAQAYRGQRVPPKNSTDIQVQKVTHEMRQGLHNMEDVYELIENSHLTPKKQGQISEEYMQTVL

Assay [15] in a line: qHTS assay to identify small molecule agonists of the androgen receptor (AR) signaling pathway in the presence of an antagonist - cell viability counter screen (AID 1259379). Note: series mostly up to about 92 µM; nearly all actives have a fitted effect of over 25% in size. Summed up:
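MDA-kb2 human breast carcinoma cells (stable MMTV-luciferase, AR/GR responsive) were seeded 3,000 cells/well, pre-incubated 5 hr at 37C without CO2, then given 3.0uM nilutamide and compounds at 15 concentrations for 16 hr. Viability was read by CellTiter-Fluor fluorescence.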

The target of assay [16] is Estrogen receptor beta (Homo sapiens) (UniProt Q92731). The assay can be described thus: qHTS assay to identify small molecule agonists of the estrogen receptor beta (ER-beta) signaling pathway (AID 1259377; active = well fitted activation curve with a large enough effect in the signal ratio in the repeat runs, not every such curve was filed as active; the % refers to the signal ratio). Summed up: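 Measured by fluorescence intensity from a B/G FRET beta-lactamase substrate (2 h, room temperature) in ER-beta-UAS-bla HEK293T cells treated with DMSO-dissolved compounds for 16 hr at 37C and 5% CO2.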
Chain of Estrogen receptor beta (Homo sapiens) (Q92731 whole entry, looked up): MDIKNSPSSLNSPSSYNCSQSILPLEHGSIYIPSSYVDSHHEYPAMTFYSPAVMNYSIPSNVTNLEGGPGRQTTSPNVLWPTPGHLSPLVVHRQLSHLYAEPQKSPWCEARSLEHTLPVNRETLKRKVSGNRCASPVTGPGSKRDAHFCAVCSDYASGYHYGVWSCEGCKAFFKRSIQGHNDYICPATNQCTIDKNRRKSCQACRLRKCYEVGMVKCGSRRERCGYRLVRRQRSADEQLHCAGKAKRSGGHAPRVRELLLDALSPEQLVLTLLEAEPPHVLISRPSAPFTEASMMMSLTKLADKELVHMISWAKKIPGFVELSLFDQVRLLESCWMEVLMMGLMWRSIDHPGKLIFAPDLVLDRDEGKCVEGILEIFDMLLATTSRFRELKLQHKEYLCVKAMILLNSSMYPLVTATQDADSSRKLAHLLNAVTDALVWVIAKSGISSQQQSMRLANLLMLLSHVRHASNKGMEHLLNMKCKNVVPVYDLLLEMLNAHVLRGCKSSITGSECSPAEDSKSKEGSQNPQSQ

For assay [17] the target is unchanged. As to the kind of experiment: qHTS assay to identify small molecule antagonists of the estrogen receptor beta (ER-beta) signaling pathway (AID 1259378; active = well fitted inhibition curve with a large enough effect in the signal ratio in the repeat runs, not every such curve was filed as active; the % refers to the signal ratio). The method, boiled down:
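ER-beta-UAS-bla HEK293T cells in 2% charcoal-stripped FBS medium treated with compound plus 1nM final 17-beta-estradiol for 16 hr at 37C. Beta-lactamase reporter read by FRET substrate fluorescence after 2 hours at room temperature.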

Assay [18] can be described thus: qHTS assay to identify small molecule phospholipidosis (PLD) inducers (AID 1259344; active = well fitted curve in the direction sought with a large enough effect; an effect the other way counts as inactive or inconclusive). The method, boiled down:
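Quantitative HTS in HepG2: compound plus LipidTOX Red dye for 24 h, paraformaldehyde fixation with Hoechst 33342, widefield high-content imaging; amiodarone as positive and DMSO as negative control.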
% is set by controls: 0 for no effect and ±100 for the full control effect.

Chain of Estrogen receptor (Homo sapiens) (P03372 whole entry, looked up): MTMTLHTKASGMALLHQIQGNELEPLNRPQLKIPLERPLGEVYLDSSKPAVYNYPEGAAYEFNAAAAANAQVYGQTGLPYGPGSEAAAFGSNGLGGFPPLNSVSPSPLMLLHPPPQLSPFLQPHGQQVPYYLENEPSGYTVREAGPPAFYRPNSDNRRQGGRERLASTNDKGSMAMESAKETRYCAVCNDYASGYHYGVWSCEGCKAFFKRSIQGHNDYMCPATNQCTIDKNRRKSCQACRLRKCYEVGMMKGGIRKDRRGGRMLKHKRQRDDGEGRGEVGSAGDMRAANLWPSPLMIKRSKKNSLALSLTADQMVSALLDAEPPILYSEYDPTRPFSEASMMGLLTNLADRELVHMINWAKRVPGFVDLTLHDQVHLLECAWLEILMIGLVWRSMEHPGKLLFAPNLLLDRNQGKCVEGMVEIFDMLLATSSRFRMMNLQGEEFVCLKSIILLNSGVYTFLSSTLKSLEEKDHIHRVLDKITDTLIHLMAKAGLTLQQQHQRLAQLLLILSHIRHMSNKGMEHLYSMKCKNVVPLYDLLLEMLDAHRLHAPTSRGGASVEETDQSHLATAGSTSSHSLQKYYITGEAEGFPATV

On to `CCCC(=O)Nc1ccc(O)c(C(C)=O)c1`, for which the Potency result in [1], in assay [2], in assay [3], in assay [4], in [5] and in [6] was “inactive” throughout. For the same compound, the Potency entry in assay [7], in assay [9], in [10], in [11], in assay [12] and in assay [13] was “inactive” each time. Moreover, the Potency entry in assay [14] was “inactive”. The compound was classed as inactive in assay [8].

Turning to `C[Si](C)(CCCN)O[Si](C)(C)CCCN`, the Potency entry in assay [1], in assay [2], in [3], in [4], in [5] and in [7] was “inactive” in each case. Also, the Potency entry in [15], in assay [10], in assay [11], in [12], in [13] and in assay [14] was “inactive” in each case. In addition, the compound was classed as inactive in assay [8].

In the case of `Cc1ccc(C(=O)Oc2ccc(C(O)CNC(C)(C)C)cc2OC(=O)c2ccc(C)cc2)cc1` (configuration not stated), the Potency entry in assay [1], in assay [2], in assay [3], in [4], in assay [5] and in assay [7] was “inactive” in each case. The Potency result in assay [9], in assay [16], in assay [12] and in assay [14] was “inactive” in each case. The outcome in [8] was inactive. Also, in assay [10], the Potency is 26.6 µM (active).

On to `CCOC(=O)Cc1cccc2ccccc12`, for which the Potency entry in [1], in assay [2], in [3], in assay [4], in [5] and in [6] was “inactive” throughout. Moreover, the Potency result in assay [7], in assay [9], in assay [16], in assay [17], in [15] and in [10] was “inactive” in each case. Also, the Potency entry in assay [11], in [12], in assay [13] and in assay [14] was “inactive” in each case. For the same compound, the compound was classed as inactive in [8].

As for `CC1=CC[C@H](C(C)C)C=C1`, the Potency result in assay [1], in assay [2], in assay [3], in [4], in assay [6] and in assay [7] was “inactive” each time. Moreover, the Potency entry in assay [15], in assay [11] and in assay [12] was “inactive” throughout. Besides, in [8], the outcome was inactive.

In the case of `C/C=C(/C(=C/C)c1ccc(OC(C)=O)cc1)c1ccc(OC(C)=O)cc1`, the Potency entry in assay [1], in [2], in assay [3], in assay [4], in assay [5] and in assay [6] was “inactive” each time. Besides, the Potency entry in [7], in assay [15], in [10], in assay [11], in assay [13] and in [14] was “inactive” in each case. In addition, in [8], the compound was called inactive. Also, the Potency in assay [9] is 29.8 µM (active); in assay [12] it was 13.3 nM (active).

As for `C[N+]1(C)CCC(OC(=O)C(O)(c2ccccc2)C2CCCC2)C1` (configuration not stated), the Potency result in assay [1], in assay [2], in [3], in [18], in [4] and in assay [5] was “inactive” each time. The Potency result in assay [7], in assay [9], in assay [15], in assay [10], in [11] and in [12] was “inactive” in each case. Besides, the Potency result in [13] and in [14] was “inactive” throughout. Further, the compound was called inactive in assay [8].

For the compound `Cc1[nH]c(C)c(Cl)c(=O)c1Cl`, the activity change, negative = cytotoxicity is -5.47% [at 19 µM] in [1]; 8.49% [at 19 µM] in assay [5]; 0.0878% [at 19 µM] in assay [15]; 2.64% [at 19 µM] in assay [10]; 0.273% [at 19 µM] in [11]. In addition, the viability change, negative = cytotoxic in assay [2] is 1.2% [at 19 µM]; in assay [7], 1.87% [at 19 µM]. Also, the Potency result in [3], in assay [18] and in assay [12] was “inactive” each time. For the same compound, the activity change in [8] was -0.115% [at 18.9 µM]. Moreover, the activity change, negative = inhibition is 33.7% [at 19 µM] in assay [9] and 4.84% [at 19 µM] in assay [14]. Further, the activation in [16] was 0.451% [at 19 µM]. For the same compound, the activity, negative = inhibition in assay [17] is 9.97% [at 19 µM]. Further, the cAMP activity change in assay [13] is 6.03% [at 18.9 µM, hits give high values].
